The whole screen tested about 52,000 compounds, of which about 1,700 (3.3%) were called active. This is one part of a sample in which actives are shown more often than they occur. A number with no mark means an inactive call. Rule as the data show it: active = survival mostly below about 52% (no sharp cut-off); inactive = mostly above about 56%.

The test system of this assay is Wild type. Description: growth inhibition of S. aureus wild type versus tarO mutant, primary screen, teichoic acid synthesis inhibitors, RN4220, OD600 (AID 463173). The conditions noted are these: S. aureus RN4220 wild type/DeltatarO growth, OD600, 18 h, stronger effect = lower value, screened at 18.75 µg/mL (by protocol).
For `CC(=O)c1cccc(-n2c(=O)c3c4c(sc3n(Cc3ccccc3Cl)c2=O)CN(C(C)=O)CC4)c1`, the survival is 88%.

For `CCc1ccc(CNc2ncc(-c3cccc(OC)c3)n2C)cc1`, the survival is 4% (active).

For the compound `Cc1ccc(Cn2c(=O)c3ccccc3n3c(-c4ccccc4)nnc23)cc1`, the survival was 91%.

Take `CCCN(CCC)CC(O)Cn1cc(/C=C/C(=O)c2ccc(C)cc2)c2ccccc21` (centres undefined): the survival was -1% (active).

On to `CCC(C(=O)NC1CCCCC1)n1c(SCc2ccccc2F)nc2ccncc21` (centres undefined), for which the survival was 73%.

Turning to `COc1cc(C(=O)N(CCc2ccccc2)C2CC3CCC(C2)N3C)cc(OC)c1OC` (centres undefined), the survival was 104%.

For `Cc1ccc(C)c(NC(=O)C(=O)NCCc2csc3nc(-c4ccccc4C)nn23)c1`, the survival was 129%.

In the case of `Cc1ccc(Nc2c(-c3ccc(C)s3)nc3ccccn23)cc1`, the survival was 31%.

In the case of `O=C(Nc1cc(-c2nc3ccccc3o2)ccc1Cl)c1cccc2c(Cl)cccc12`, the survival was 64%.

As for `CCN(C(=O)/C=C/c1cc(OC)c(OC)c(OC)c1)C1CCCCC1`, the survival is 107%.

For the compound `CC(C)OCCCNC(=O)C(=O)Nc1ccc2nc3n(c(=O)c2c1)CCCCC3`, the survival is 99%.

With `COc1ccc(CNC(=O)c2cccn2-c2nnc(N3CCCCC3)s2)c(OC)c1`, the survival is -2% (active).

Regarding `Cc1ccc(-n2ncc3c(N4CCC(Cc5ccccc5)CC4)ncnc32)cc1`, the survival is 70%.

`Cc1cccc(-c2noc(CSc3nc(-c4ccc(F)cc4)cc(=O)[nH]3)n2)c1`: the survival is 82%.

As to `CC(C)c1nnc(NC(=O)c2nc(SCc3ccc(F)cc3)ncc2Cl)s1`, the survival was 58%.

As for `CCN1CCN(CCCNC(=O)c2cc3c(s2)-c2ccccc2OC3)CC1`, the survival is 84%.

On to `COc1ccc(C2c3c(n(C)c4ccccc34)C(=O)N2CC(=O)Nc2ccc(F)cc2)cc1` (centres undefined), for which the survival is 81%.

As for `COc1ccc(NC(=O)C2=C(C)C(=O)OC23CCN(C(C)C)CC3)cc1Cl`, the survival was 77%.

For `COc1cccc(OCc2nc3ccccc3n2CCOc2ccccc2C)c1`, the survival was 55%.

Regarding `O=C(NCc1ccccc1)c1cc(Sc2cccc(Cl)c2)nc2ccccc12`, the survival is 78%.

Take `COc1ccccc1NC(=O)CCn1nc(-c2ccccc2OC)c2c(C)cc(C)nc21`: the survival was 111%.

Consider `COc1ccc(-n2c(SCC(=O)NCc3ccco3)nc3c([nH]c4ccccc43)c2=O)cc1`, for which the survival is 75%.

Consider `Cc1ccc(-c2nc(S(=O)(=O)c3ccc(F)cc3)c(N3CCN(c4ccccc4)CC3)o2)cc1`, for which the survival was 89%.

Regarding `CS(=O)(=O)Nc1ccc2c(c1)OCO2`, the survival is 94%.

`Cc1cccn2c(=O)c(C(=O)N3CCN(c4ccccc4)CC3)cnc12`: the survival is 22%.

Regarding `CN1CCc2c(sc3c2C(=O)NC(c2ccc(OC(=O)c4ccc(Cl)cc4)cc2)N3)C1` (centres undefined), the survival is 75%.

In the case of `CCCCCSc1nc2sc3c(c2c(=O)n1-c1ccc(OC)cc1)CCN(C(C)=O)C3`, the survival was -21% (active).

As to `CCOC(=O)c1c(S(=O)(=O)N2CCC(C(=O)Nc3ncccc3C)CC2)c(C)n(C)c1C`, the survival is 72%.

Consider `COc1ccc(NC(=O)NCCc2c(C)nn(C)c2C)c(OC)c1`, for which the survival is 57%.

On to `O=C(Nc1ccc(OC(F)(F)F)cc1)c1noc2c1CCCC2`, for which the survival is 86%.

For `CCOc1ccccc1C(=O)Nc1c(NC)c2ccccc2oc1=O`, the survival was 76%.

Consider `O=C(CCSCc1ccc(Cl)cc1)NCc1ccc(F)cc1Cl`, for which the survival was 79%.

As for `COc1ccccc1C(=O)Nc1ccccc1C(=O)OCc1cc(=O)n2ccsc2n1`, the survival is -6% (active).

On to `Cc1cccc(Cn2c(-c3cccs3)nc3ccccc32)c1`, for which the survival is -6% (active).

As to `CCOC(=O)c1ccccc1NC(=O)CCc1nc(-c2ccc(C)cc2)no1`, the survival is 27%.

`COc1cc(OC)c(OC)cc1CN1CCc2nc(N3CCN(c4ccccc4F)CC3)ncc2C1`: the survival is 64%.

On to `Cc1ccc(-n2c(SCCC(C)C)nc3sc4c(c3c2=O)CC(C)(C)OC4)cc1`, for which the survival is 76%.

As for `Cc1cc(C)n(-c2nc3cc(Cl)ccc3nc2N2CCN(c3ccccc3F)CC2)n1`, the survival is 68%.

For `COC(=O)c1ccccc1NC(=O)Cn1c(=O)n(-c2cccc(OC)c2)c(=O)c2c(C)c(C(=O)N(C)C)sc21`, the survival was 121%.

Turning to `COCCNC(=O)c1cnn(-c2cccc(C)c2)c1-n1cccc1`, the survival is 99%.

As for `CSc1nc(C)cc(Nc2cccc(C(=O)O)c2)n1`, the survival was 87%.

On to `O=C(CSc1nc2cc(C(=O)NC3CCCC3)ccc2c(=O)n1CC1CCCO1)c1cccc(Cl)c1` (centres undefined), for which the survival is -3% (active).

As for `CC(=O)Nc1cccc(NC(=O)Cn2c(-c3cccnc3)ccc(C#N)c2=O)c1`, the survival is 89%.

As to `CC1(C)CC(NC(=O)NCc2ccc3c(c2)OCO3)CC(C)(CNC(=O)NCc2ccc3c(c2)OCO3)C1` (centres undefined), the survival is 117%.

As for `CCOC(=O)c1scc(-c2ccc(C)cc2)c1S(=O)(=O)Nc1ccc(F)c(F)c1`, the survival is 72%.

Take `Cc1ccccc1CN1c2ccccc2-c2nc(SCC(=O)NCCc3ccccc3)ncc2S1(=O)=O`: the survival was 53%.

Consider `Cc1cccn2c(=O)c(C(=O)NCCc3ccccc3)cnc12`, for which the survival is 49%.

Take `CC(=O)c1[nH]c(C)c(C(=O)NCCc2ccc(C)cc2)c1C`: the survival is 88%.

Regarding `CCn1c(SCCN2CCCC2)nnc1C1CCCN(C(=O)c2ccc3c(c2)OCO3)C1` (centres undefined), the survival is 114%.

For `CCOC(=O)c1cc(-c2ccc(C)cc2)nn1Cc1ccccc1`, the survival was 0% (active).

As for `COc1ccc(CC(=O)NCCS(=O)(=O)N2CCN(c3ccccc3F)CC2)cc1OC`, the survival is 66%.

Turning to `CCc1ccc(Cn2c(CNS(=O)(=O)c3ccc(F)c(Cl)c3)nc3cccnc32)cc1`, the survival is -3% (active).

As to `O=C(CN1c2ccccc2S(=O)(=O)c2ccccc21)Nc1ccccc1Cl`, the survival was 65%.

For `CC(=O)N1CCc2c(sc3c2c(=O)n(Cc2ccccc2)c(=O)n3Cc2ccccc2Cl)C1`, the survival was 98%.

In the case of `COc1ccc(NC(=O)N2CCN(S(=O)(=O)c3ccc4c(ccn4C)c3)CC2)c(OC)c1`, the survival is 87%.

`CCCCN1CC(c2nc3ccccc3n2CCCCOc2cc(C)ccc2C)CC1=O` (centres undefined): the survival is -6% (active).

Turning to `NC(=O)c1cc2n(n1)C(C(F)(F)F)CC(c1ccc(Cl)cc1)N2` (centres undefined), the survival was 116%.

Turning to `CCOc1ccc(NC(=O)Cn2cc(C(=O)c3ccc(C)c(C)c3)c(=O)c3cc(F)ccc32)cc1`, the survival is 89%.

In the case of `COc1ccc(C(=O)NCC(c2ccco2)S(=O)(=O)c2ccccc2)cc1` (centres undefined), the survival is -6% (active).

The values above are taken from PubChem BioAssay AID463173 (ICCB-Longwood Screening Facility, Harvard Medical School, 2010).
